Reference: ChEMBL document CHEMBL1157539, “Thousands of chemical starting points for antimalarial lead identification” (Nature, 2010)

Tested on: Plasmodium falciparum
Assay: GSK_TCMDC: Inhibition of Plasmodium falciparum Dd2 in whole red blood cells, using parasite LDH activity as an index of growth. Test compounds present at 2uM
Type: functional

| SMILES | Inhibition [%] |
| --- | --- |
| CCCCCC(C)NC[C@@H](O)[C@H](Cc1ccccc1)NC(=O)c1cc(NCC)cc(N2CCCCS2(=O)=O)c1.Cl (some centres undefined) | 79 |
| CN1C(C)(C)CC(NC(=O)c2ccc(-c3nc4cc(Cl)c(Cl)cc4[nH]3)cc2)CC1(C)C | 97 |
| COc1ccc2nccc([C@@H](O)CN3CCC(NCc4cc5ccccc5s4)CC3)c2c1.O=C(O)C(=O)O | 53 |
| CCn1c(SCc2ccccc2)nc2c1c(=O)[nH]c(=O)n2C | 30 |
| Cc1ccc(S(=O)(=O)Nc2ccc(Nc3nccc(Nc4cccc5[nH]ncc45)n3)cc2)cc1 | 5 |
| CCCNC(=O)Nc1cc2cc(-c3cccc(CN4CCCCC4)c3)ccc2n2c(C)nnc12 | 50 |
| Cc1ccc(NC(=O)c2cccc(CN3CCCN(Cc4cccc(O)c4)CC3)c2)cc1.O=C(O)C(F)(F)F | 3 |
| CC(C)(C)c1cc(NC(=O)c2ccc(Cl)c([N+](=O)[O-])c2)cc(C(C)(C)C)c1 | 7 |
| CC(C)c1cc(Oc2c(I)cc(CCNCc3ccccc3)cc2I)ccc1O.Cl | 54 |
| CC(C)CNCc1cccc(-c2cccc(CN(CCCN3CCN(C)CC3)C(=O)CCC3CCCC3)c2)c1.O=C(O)C(F)(F)F | 96 |
| OCC(c1ccccc1)n1c(COc2ccc(Cl)cc2)nc2c(OCCCN3CCCCC3)cccc21 (centres undefined) | 68 |
| COc1ccc(CNC2CCN(c3ccc(NC(=O)c4cccc(Cl)c4)cc3)CC2)cc1OC | 13 |
| Nc1ncc(-c2ccc(F)cc2)c2ccc(-c3cccc(F)c3)cc12 | 89 |
| COc1ccc2nccc(N3CCC(O)(CCNCc4ccc5c(n4)NC(=O)CS5)CC3)c2n1.Cl | 21 |
